# From PubChem
# TEAD-YAP inh = TEAD-YAP interaction inhibition; inhibition, % at 9.12 µM; HEK-TIYL cells, TEAD-Gal4/YAP UAS-luciferase luminescence; 1.4% of 640,000 active; AID 1259422; in the data active = inhibition above about 32%
# FBW7 act = human FBW7 E3 ligase activation, primary screen | normalized activity (activation), % at 26.1 µM | 0.13% of 650,000 active | AID 1259310 | AlphaScreen FBW7–phospho-cyclin E peptide binding, activator screen; in the data active = normalized activity above about 1.9%;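 note: purified mutant Fbw7 with reduced substrate affinity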
# Target sequence (Q969H0 whole entry, looked up): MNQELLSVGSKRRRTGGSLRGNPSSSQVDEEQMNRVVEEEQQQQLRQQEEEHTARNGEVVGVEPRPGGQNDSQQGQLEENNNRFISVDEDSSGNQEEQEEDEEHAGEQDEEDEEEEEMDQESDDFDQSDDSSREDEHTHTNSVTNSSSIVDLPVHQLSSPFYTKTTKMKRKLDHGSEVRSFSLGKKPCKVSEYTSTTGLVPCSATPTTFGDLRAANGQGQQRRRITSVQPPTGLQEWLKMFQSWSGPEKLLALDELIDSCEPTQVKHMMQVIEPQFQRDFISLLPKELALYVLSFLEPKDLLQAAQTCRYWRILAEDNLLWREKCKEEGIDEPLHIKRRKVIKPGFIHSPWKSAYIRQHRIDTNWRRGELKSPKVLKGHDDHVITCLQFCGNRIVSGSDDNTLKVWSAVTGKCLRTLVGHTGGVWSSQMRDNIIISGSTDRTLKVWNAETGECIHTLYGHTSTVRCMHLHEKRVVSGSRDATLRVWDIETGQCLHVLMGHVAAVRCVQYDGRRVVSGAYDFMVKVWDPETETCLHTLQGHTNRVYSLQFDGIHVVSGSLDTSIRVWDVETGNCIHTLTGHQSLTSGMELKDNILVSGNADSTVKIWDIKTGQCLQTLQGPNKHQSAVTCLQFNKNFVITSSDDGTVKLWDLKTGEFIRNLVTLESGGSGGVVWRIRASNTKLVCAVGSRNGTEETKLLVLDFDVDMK
# GPR151 activ = human GPR151 activation | Q8TDV0 | activation, % at 11.2 µM | 1% of 650,000 active | AID 1508602 | PathHunter beta-arrestin GPR151 cells, luminescence; in the data active = activation above about 4.9%
# MITF primary = blocks human microphthalmia-associated transcription factor | O75030 | AlphaScreen MITF homodimerization, bead proximity signal | inhibition, % at 2.6 µM | 0.91% of 650,000 active; in the data active = inhibition above about 50%
# MITF inh conf = human MITF inhibition, confirmation. shares compounds with MITF primary. AlphaScreen MITF homodimerization, biotin/His-MITF beads. inhibition, % at 2.6 µM. 16% of 4,700 active. AID 1259372;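 active = inhibition above a cutoff derived from the DMSO control wells, cut at about 28% in these data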;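 note: inhibitors lower the bead chemiluminescence by keeping MITF from dimerizing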
# AlphaScreen intf2 = counter-screen: compounds optically interfering with AlphaScreen | shares compounds with MITF primary | 7.6% of 4,700 active | AID 1259376 | inhibition, % at 2.6 µM | LysRS AlphaScreen counterscreen, signal interference, triplicate;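 active = inhibition above a cutoff derived from the DMSO control wells, cut at about 30% in these data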
# Hits are given with their value; - = inactive. An excerpt weighted towards active compounds, which were near 3.5% of everything screened.
SMILES,TEAD-YAP inh,FBW7 act,GPR151 activ,MITF primary,others
O=C(NC1CCCCC1)C(c1ccncc1)N(Cc1ccccc1)C(=O)C(F)(F)F (centres undefined),-,-,-,-,
COCCCN1C(=O)C(=O)/C(=C(\O)c2ccccc2)C1c1ccc(Br)cc1 (centres undefined),-,-,-,-,
CC(=O)c1ccc(NC(=O)COc2cc(C)ccc2C(C)C)cc1,-,-,-,-,
O=C(NCc1ccc(F)cc1)C1CC(=O)N(c2ccc(F)cc2)C1 (centres undefined),-,-,-,73,MITF inh conf=-;AlphaScreen intf2=-
CC(C)(C)NC(=O)C(=O)NNC(=O)c1ccc(-c2ccccc2)cc1,-,-,-,-,
O=C(NC1CCN(Cc2ccccc2)CC1)c1cccc(Nc2ncccn2)c1,-,-,-,-,
CN(C(=O)Cc1nc(N)n[nH]1)C1(C(=O)Nc2ccccc2)CCCCC1,-,-,-,64.4,MITF inh conf=92.1;AlphaScreen intf2=100.6
COc1ccc(CCNc2nc(-c3ccc(OC)cc3)ncc2C)cc1,-,-,-,-,
CC1=C(C(=O)Nc2ccc(C)cc2C)C(c2cccc(Cl)c2)NC(=S)N1 (centres undefined),-,-,-,73,MITF inh conf=-;AlphaScreen intf2=-
COC(=O)C(O)C(Sc1ccccc1N)c1ccccc1 (centres undefined),-,-,-,-,
COc1cc2nc(CN3CCCCCCC3)[nH]c(=O)c2cc1OC,-,-,-,-,
COc1ccc(N2CCN(Cc3ccc(OC)cc3OC)CC2)cc1,-,-,-,-,
O=c1[nH]c(CSc2nnc(-c3ccccc3)o2)nc2ccccc12,-,-,-,-,
Cc1cccc(OCC(=O)Nc2ccc3c(c2)CCCN3C(=O)c2cccs2)c1,-,-,-,-,
O=C(NCCCN1CCCC1)c1ccccc1Cl,-,-,-,55,MITF inh conf=-;AlphaScreen intf2=-
CC(C)n1c(NCCN2CCOCC2)nc2c(NCCN3CCOCC3)ncnc21,-,-,-,67,MITF inh conf=-;AlphaScreen intf2=-
C=CCN1C(=O)/C(=C/c2ccco2)S/C1=N/S(=O)(=O)c1ccc(Cl)cc1,-,-,-,87,MITF inh conf=-;AlphaScreen intf2=-
O=c1c2ccccc2nc(SCc2ccccc2F)n1C1CCCCC1,-,-,-,-,
Cc1cccc(NC(=O)C(=O)NC2CCCCCC2)c1,-,-,-,-,
COCCNCCOc1ccc(Cl)cc1C(C)(C)C,-,-,-,74,MITF inh conf=-;AlphaScreen intf2=-
O=C(O)C1=CC(=C(c2ccc(O)c(C(=O)O)c2)c2ccc(O)c(C(=O)O)c2)C=CC1=O,-,-,-,64,MITF inh conf=83;AlphaScreen intf2=50
COC(=O)c1ccc(COC(=O)c2ccccc2CC#N)cc1,-,-,-,-,
COc1ccc(NC(=O)COc2ccc(-c3ccccc3)cc2)c([N+](=O)[O-])c1,-,-,-,-,
CCOc1ccc(N2C(=O)CC(Sc3nc4ccccc4s3)C2=O)cc1 (centres undefined),-,-,-,-,
COc1ccc(N=C2NC(=O)CC(C(=O)Nc3cc(C(F)(F)F)ccc3Cl)S2)cc1 (centres undefined),-,-,-,-,
SMILES,TEAD-YAP inh,FBW7 act,GPR151 activ,MITF primary,others
O=C(COC(=O)c1ccco1)c1ccc2ccccc2c1,-,-,-,92,MITF inh conf=-;AlphaScreen intf2=-
CCOc1ccccc1C(=O)Nc1ccc(N(C)C)cc1,-,-,-,-,
CCCOC(=O)c1c(NC(=O)c2cc(-c3ccc(Br)cc3)nc3ccccc23)sc2c1CCCCC2,-,-,-,-,
CC(Oc1ccc(Cl)cc1Cl)C(=O)NNC(=O)c1cccc(F)c1 (centres undefined),-,-,-,-,
CCCCC(=O)Nc1cc(OC)c(NC(=S)NC)cc1OC,-,-,-,75.5,MITF inh conf=-;AlphaScreen intf2=-
Cc1cc(C)c(C)c(OCCN2CC(C)OC(C)C2)c1 (centres undefined),-,-,-,71,MITF inh conf=-;AlphaScreen intf2=-
CCOC(=O)N1CCN(Cc2cccc3ccccc23)CC1,-,-,-,-,
COc1ccc(CN2CCN(Cc3ccc(SC)cc3)CC2)c(OC)c1,-,-,-,69.6,MITF inh conf=-;AlphaScreen intf2=-
CCCCOC(=O)c1ccc(OC(=O)c2sc3ncn(CC)c(=O)c3c2C)cc1,-,-,-,-,
NC(=O)c1nc(-c2ccccc2)nc2c1[nH]c(=O)n2-c1ccccc1,-,-,-,-,
CCCCOc1ccc(C2=N/C(=C\c3ccc(Cl)cc3)C(=O)O2)cc1,-,-,-,-,
COc1cc(OC)c(OC)cc1CN1CCN(Cc2c[nH]c3ccccc23)CC1,-,-,-,55,MITF inh conf=-;AlphaScreen intf2=-
O=C(Nc1ccc(F)cc1)N(CCCO)Cc1cc2cc3c(cc2[nH]c1=O)OCCO3,-,-,-,-,
OCCNCCCOc1ccc2ccccc2c1Br,-,-,-,-,
C[C@@H](OCc1ccccc1)[C@@H]1NC(=O)[C@H]2CN(Cc3ccc(F)c(F)c3)CCN2C1=O,-,-,-,-,
C/C(CC12CC3CC(CC(C3)C1)C2)=N\NC(N)=O,-,-,-,53,MITF inh conf=-;AlphaScreen intf2=-
Cc1[nH]c2ccccc2c1SCCNC(=O)c1ccncc1,-,-,-,62,MITF inh conf=-;AlphaScreen intf2=-
COc1ccc(OC)c(CN2CCN(Cc3cc(OC)c(OC)cc3[N+](=O)[O-])CC2)c1,-,-,-,72,MITF inh conf=-;AlphaScreen intf2=-
COc1ccc(CCNC(=O)c2cc(Nc3ccnn3C)nc3ccccc23)cc1,-,-,-,69,MITF inh conf=-;AlphaScreen intf2=-
CN(C1CC1)S(=O)(=O)c1ccc(C(=O)Nc2ncnc3c2CCC3)cc1,-,-,-,-,
COc1ccc(CCNc2nc(Nc3cc(OC)c(OC)c(OC)c3)nc3nc[nH]c23)cc1,61,-,-,-,
CCc1ccc(OCC(=O)Nc2cc(C)ccn2)cc1,-,-,-,51,MITF inh conf=-;AlphaScreen intf2=-
Cc1cc(S(=O)(=O)N2CCN(CCC(=O)O)CC2)ccc1Br,-,-,-,54,MITF inh conf=-;AlphaScreen intf2=-
O=[N+]([O-])c1ccc(CN2CCN(Cc3cccnc3)CC2)cc1,-,-,-,63.6,MITF inh conf=-;AlphaScreen intf2=-
Nc1nc(NCCN2CCOCC2)nc2c1ncn2-c1ccsc1,-,-,-,-,
SMILES,TEAD-YAP inh,FBW7 act,GPR151 activ,MITF primary,others
CN(C)CC(C)(C)CNCC(=O)Nc1ccc2c(c1)OC(F)(F)O2,-,-,-,56,MITF inh conf=-;AlphaScreen intf2=-
CCCCOc1ccc(OCCOCCN2CCN(CC)CC2)cc1,-,-,-,65,MITF inh conf=-;AlphaScreen intf2=-
C=CCn1c(=NC(=O)c2cccc(OC)c2OC)sc2cc(S(C)(=O)=O)ccc21,-,-,-,-,
COCCNCCOc1c(C)cccc1C(C)(C)C,-,-,-,80,MITF inh conf=-;AlphaScreen intf2=-
CC(=O)c1ccc(OCCN2CCN(C)CC2)cc1,-,-,-,66,MITF inh conf=-;AlphaScreen intf2=-
CCOc1ccc(CN2CCC(C(=O)NCc3ccc(C)cc3)CC2)cc1,-,-,-,54,MITF inh conf=-;AlphaScreen intf2=-
O=c1c(Cl)c(NCCO)cnn1C12CC3CC(CC(C3)C1)C2,-,-,-,-,
CNC(=O)c1cc(N2CCOCC2)ccc1Nc1cc(Nc2ccc3c(c2)CC(=O)N3)ncc1C(F)(F)F,-,-,-,-,
Cc1ccc(NC(=O)C(c2ccccc2)N2CCOCC2)cc1 (centres undefined),-,-,-,-,
N#Cc1ccc(NC(=O)CN2C(=O)C3CCCN3C(=O)c3ccccc32)cc1 (centres undefined),-,-,-,72.0,MITF inh conf=-;AlphaScreen intf2=-
O=C(/C=C/c1cccs1)Nc1ccc(N2CCOCC2)cc1,-,-,-,-,
